These results are taken from PubChem BioAssay (Tox21).

Each structure is given as a SMILES string. A number with no mark means an inactive call. Inconclusive results are not listed. Active and inactive are the calls of the source. Unless noted, calls follow the shape of the full dose curve.

A short description of test [1]: Nuclear factor erythroid 2-related factor 2/antioxidant responsive element (Nrf2/ARE) small molecule agonists: qHTS cell viability counter screen in human keratinocytes (AID 1919968; active = well fitted curve in the direction sought with a large enough effect in the repeat runs; an effect the other way counts as inactive or inconclusive; also: nearly all actives have a fitted effect of over 55% in size; also: potency is read from the fitted curve at half-maximal effect). Summed up: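 Parallel cytotoxicity read: KeratinoSens HaCaT cells, compound treatment 23 h, viability by CellTiter-Fluor fluorescence 1 h post-reagent.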
On the technique in general: In qHTS, concentration-response curves come from the screen itself.

Test [2] can be described thus: G protein-coupled receptor (GPCR) small molecule agonists, calcium flux assay: HEK293 wild type cell line counter screen (AID 1920065). In outline:
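Non-specific calcium responders were flagged by adding DMSO-dissolved compounds to dye-loaded cells and reading 480/540 nm fluorescence each second for 3 min; ATP served as positive control.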
(A change in cytosolic calcium serves as a functional read-out for many receptors and channels.)

The nature of test [3]: p53 small molecule agonists, cell-based qHTS assay with human liver microsomes (AID 1963577).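 Also: p53 response element beta-lactamase reporter cells with liver microsomes plus NADPH.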 Summed up:
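16 h, 37 C exposure of p53RE-bla cells to compounds with human liver microsomes and NADPH (0.5 mg/mL final each); detection via LiveBLAzer mixture, 2 h dark at room temperature.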

Test [4] can be described thus: p53 small molecule agonists, cell-based qHTS assay with rat liver microsomes (AID 1963578). In outline:
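With rat liver microsomes and NADPH present (0.5 mg/mL final each), p53RE-bla cells are treated with compound for 16 h at 37 C. LiveBLAzer detection mixture is then applied for 2 h at room temperature in the dark.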

Test [5] is described as follows: p53 small molecule agonists, cell-based qHTS assay with human liver microsomes: qHTS cell viability counter screen (AID 1963579). Also: nearly all actives have a fitted effect of over 45% in size. Also: potency is read from the fitted curve at half-maximal effect. In outline: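 In this multiplexed counter screen, the reporter plates were subsequently treated with CellTiter-Glo so that cell viability, reflected by luminescence, could be recorded for p53RE-bla cells dosed 16 h with compounds under microsomal activation (HLM and NADPH).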

Test [6] is described as follows: p53 small molecule agonists, cell-based qHTS assay with rat liver microsomes: qHTS cell viability counter screen (AID 1963580). Also: nearly all actives have a fitted effect of over 45% in size. Also: potency is read from the fitted curve at half-maximal effect. Summed up:
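Cytotoxicity counter screen: intracellular ATP read by CellTiter-Glo luminescence in the p53 reporter wells. HCT-116 p53RE-bla cells were treated for 16 h at 37 C alongside rat liver microsomes and NADPH, each 0.5 mg/mL final.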

The nature of test [7]: p53 small molecule agonists, cell-based qHTS assay: qHTS cell viability counter screen (AID 1963581). Also: nearly all actives have a fitted effect of over 45% in size. Also: potency is read from the fitted curve at half-maximal effect. In outline:
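Multiplexed with the reporter read, a CellTiter-Glo step (30 min, room temperature) gauges ATP-based viability of HCT-116 p53RE-bla cells after 16 h compound incubation at 37 C.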

Test [8] can be described thus: p53 small molecule agonists, cell-based qHTS assay (AID 1963582; active = well fitted activation curve with a large enough effect in the signal ratio in the repeat runs, not every such curve was filed as active; the % refers to the signal ratio). Summed up: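 Beta-lactamase reporter cells (p53RE-bla) treated with compounds for 16 h at 37 C; FRET substrate, 2 h, room temperature; fluorescence intensity.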
The target of test [9] is Muscarinic acetylcholine receptor M1 (Homo sapiens) (UniProt P11229). The test is described as follows: Cholinergic receptor muscarinic 1 (CHRM1) small molecule antagonists, cell-based qHTS assay (AID 1963588). Also: nearly all actives have a fitted effect of over 40% in size. Also: potency is read from the fitted curve at half-maximal effect. In outline: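 Compounds were tested at 15 concentrations in three independent runs. Dye-loaded CHRM1-CHO cells were exposed 5 min at room temperature before stimulation by acetylcholine added at 50nM. Intracellular calcium was read kinetically on FDSS for 3 min.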

The target is the same in test [10]. Description: Cholinergic receptor muscarinic 1 (CHRM1) small molecule agonists, cell-based qHTS assay (AID 1963589). Also: nearly all actives have a fitted effect of over 35% in size. Also: potency is read from the fitted curve at half-maximal effect. Summed up:
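qHTS, 15-point titration, 3 independent runs: compounds pin-transferred onto dye-loaded CHRM1-CHO cells (human M1), calcium fluorescence followed every second to detect agonism.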

A short description of test [11]: cAMP Responsive Elements (CRE) small molecule agonists, cell-based qHTS assay (AID 1963590). Summed up: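 Quantitative HTS for CRE agonists: HEK 293T CRE-bla cells, overnight plating, 3 h compound incubation at 37 C/5% CO2, then 2 h room-temperature LiveBLAzer B/G FRET substrate loading.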
The nature of test [12]: cAMP Responsive Elements (CRE) small molecule antagonists, cell-based qHTS assay (AID 1963591; active = well fitted inhibition curve with a large enough effect in the signal ratio in the repeat runs, not every such curve was filed as active; the % refers to the signal ratio). In outline:
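Fluorescence intensity from cleaved LiveBLAzer B/G substrate (2 h, room temperature) quantified CRE-bla activity in HEK 293T cells exposed 3 h to compound with 0.25 uM final NKH477.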

The target in test [13] is Beta-2 adrenergic receptor (Homo sapiens) (UniProt P07550). Description: Adrenergic beta2 receptor (ADRB2) small molecule antagonists, cell-based qHTS assay (AID 1963592). Also: series mostly up to about 92 µM; nearly all actives have a fitted effect of over 50% in size. Summed up:
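Assay format: CHO-ADRB2 cells, 18-20hr seeding at 37C/5% CO2, then compound plus 1nM isoproterenol agonist mix for 0.5hr RT. Homogeneous time-resolved fluorescence cAMP detection after 1hr, expressed as 665/615 nm ratio.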

Test [14] has as its target D(2) dopamine receptor (Homo sapiens) (UniProt P14416). Description: Dopamine D2 receptor (DRD2) small molecule agonists, cell-based qHTS assay (AID 1963594). Also: nearly all actives have a fitted effect of over 35% in size. In outline: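 cAMP accumulation in DRD2-HEK293 cells measured by HTRF after 1 h detection; compounds added 10 min before NKH477 (200nM […]) forskolin-analogue stimulation, 30 min at room temperature, with Ro20-1724 present at 0.1 mM final.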

Test [15] deals with 5-hydroxytryptamine receptor 2A (Homo sapiens) (UniProt P28223). The test is described as follows: 5-hydroxytryptamine receptor 2A (HTR2A) small molecule antagonists, cell-based qHTS assay (AID 1963586). Also: nearly all actives have a fitted effect of over 45% in size. In outline:
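CHO cells stably expressing human HTR2A were plated for 18 h at 37 C, then loaded with calcium dye for 1 h. Compounds were preincubated 5 min at room temperature before DOI (4 nM solution) was added. Kinetic fluorescence was read for 3 min.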

Test [16] has the same target. The test is described as follows: 5-hydroxytryptamine receptor 2A (HTR2A) small molecule agonists, cell-based qHTS assay (AID 1963587). Also: nearly all actives have a fitted effect of over 30% in size. Also: potency is read from the fitted curve at half-maximal effect. In outline:
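Kinetic calcium-flux fluorescence (2 min, 1 sec intervals) after compound addition in agonist mode. HTR2A-CHO cells were cultured 18 h, then dye-loaded 1 h at 37 C.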

Test [17] concerns the target D(2) dopamine receptor (Homo sapiens) (UniProt P14416). The test is described as follows: Dopamine D2 receptor (DRD2) small molecule antagonists, cell-based qHTS assay (AID 1963595; active = well fitted inhibition curve with a large enough effect in the signal ratio in the repeat runs, with a control signal flat; the % refers to the signal ratio). Summed up:
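In this cell-based antagonist screen, compounds act for 10 min at room temperature before a 30 min challenge with 12 nM quinpirole and 200 nM NKH477. cAMP is quantified by HTRF competition in DRD2-HEK293 cells containing 0.1 mM Ro20-1724.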

Test [18] concerns the target KiSS-1 receptor (Homo sapiens) (UniProt Q969F8). The test is described as follows: Human kisspeptin (KISS1R) small molecule agonists, calcium flux assay in KISS1R-HEK293 cells (AID 1920064; active = well fitted curve in the direction sought with a large enough effect in the repeat runs; an effect the other way counts as inactive or inconclusive). In outline: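 Triplicate 15-concentration series were applied to dye-loaded human KISS1R HEK293 cells, and agonist-evoked calcium fluorescence was captured for 3 min.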
The target of test [19] is Beta-2 adrenergic receptor (Homo sapiens) (UniProt P07550). The test is described as follows: Adrenergic beta2 receptor (ADRB2) small molecule agonists, cell-based qHTS assay (AID 1963593).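 Also: CHO cells stably overexpressing human ADRB2.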 Summed up: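 CHO cells stably over-expressing ADRB2 were plated overnight at 37C, then dosed with compounds plus a stimulation mix containing 100uM IBMX and 25uM Ro-20-1724 for 0.5hr at room temperature. cAMP was measured by HTRF competition, 1hr.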
Sequence of Beta-2 adrenergic receptor (Homo sapiens) (P07550 whole entry, looked up): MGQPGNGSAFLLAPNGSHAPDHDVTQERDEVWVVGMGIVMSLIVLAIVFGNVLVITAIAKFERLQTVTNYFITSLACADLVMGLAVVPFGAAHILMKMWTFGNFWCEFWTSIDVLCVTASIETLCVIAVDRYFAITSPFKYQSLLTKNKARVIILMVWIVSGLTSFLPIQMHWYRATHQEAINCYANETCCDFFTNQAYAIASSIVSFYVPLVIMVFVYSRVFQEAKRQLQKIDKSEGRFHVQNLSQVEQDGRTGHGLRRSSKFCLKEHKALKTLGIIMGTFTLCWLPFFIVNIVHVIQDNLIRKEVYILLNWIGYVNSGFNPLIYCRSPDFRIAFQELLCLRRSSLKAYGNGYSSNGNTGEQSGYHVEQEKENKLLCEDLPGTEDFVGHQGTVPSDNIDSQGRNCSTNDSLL

Sequence of KiSS-1 receptor (Homo sapiens) (Q969F8 whole entry, looked up): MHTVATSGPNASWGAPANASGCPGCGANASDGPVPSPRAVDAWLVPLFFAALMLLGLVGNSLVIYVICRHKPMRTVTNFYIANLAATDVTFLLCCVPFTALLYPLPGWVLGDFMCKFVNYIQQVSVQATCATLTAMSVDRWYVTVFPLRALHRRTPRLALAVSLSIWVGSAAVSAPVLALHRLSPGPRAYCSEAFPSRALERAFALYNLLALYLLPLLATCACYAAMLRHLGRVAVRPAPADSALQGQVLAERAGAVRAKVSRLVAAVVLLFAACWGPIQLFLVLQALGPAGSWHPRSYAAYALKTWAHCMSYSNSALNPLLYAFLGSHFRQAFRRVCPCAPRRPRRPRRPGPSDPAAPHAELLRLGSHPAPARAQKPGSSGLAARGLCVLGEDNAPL
Sequence of Muscarinic acetylcholine receptor M1 (Homo sapiens) (P11229 whole entry, looked up): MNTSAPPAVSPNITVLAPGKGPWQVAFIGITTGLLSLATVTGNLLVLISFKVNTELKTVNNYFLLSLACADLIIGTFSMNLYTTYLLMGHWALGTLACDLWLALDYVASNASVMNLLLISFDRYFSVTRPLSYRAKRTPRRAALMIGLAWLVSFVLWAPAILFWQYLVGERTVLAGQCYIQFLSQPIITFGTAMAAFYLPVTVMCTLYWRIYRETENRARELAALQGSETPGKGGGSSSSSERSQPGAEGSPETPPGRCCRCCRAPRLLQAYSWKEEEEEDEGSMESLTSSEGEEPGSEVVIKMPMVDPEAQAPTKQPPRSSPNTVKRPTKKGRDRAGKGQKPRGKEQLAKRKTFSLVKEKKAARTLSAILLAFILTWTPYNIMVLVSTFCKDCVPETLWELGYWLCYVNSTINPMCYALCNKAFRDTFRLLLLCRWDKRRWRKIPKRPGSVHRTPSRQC
Sequence of 5-hydroxytryptamine receptor 2A (Homo sapiens) (P28223 whole entry, looked up): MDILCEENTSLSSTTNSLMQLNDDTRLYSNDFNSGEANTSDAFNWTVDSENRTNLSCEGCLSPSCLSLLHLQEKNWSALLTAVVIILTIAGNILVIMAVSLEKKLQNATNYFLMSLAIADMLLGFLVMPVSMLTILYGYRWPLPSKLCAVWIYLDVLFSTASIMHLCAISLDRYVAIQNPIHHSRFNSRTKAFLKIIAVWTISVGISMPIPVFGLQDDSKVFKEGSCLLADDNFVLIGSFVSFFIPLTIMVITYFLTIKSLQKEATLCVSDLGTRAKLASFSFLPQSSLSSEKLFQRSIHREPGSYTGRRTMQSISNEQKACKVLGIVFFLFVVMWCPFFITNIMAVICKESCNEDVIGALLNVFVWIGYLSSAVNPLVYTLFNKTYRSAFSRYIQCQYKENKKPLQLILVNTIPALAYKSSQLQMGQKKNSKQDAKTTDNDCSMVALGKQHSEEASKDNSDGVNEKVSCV
Sequence of D(2) dopamine receptor (Homo sapiens) (P14416 whole entry, looked up): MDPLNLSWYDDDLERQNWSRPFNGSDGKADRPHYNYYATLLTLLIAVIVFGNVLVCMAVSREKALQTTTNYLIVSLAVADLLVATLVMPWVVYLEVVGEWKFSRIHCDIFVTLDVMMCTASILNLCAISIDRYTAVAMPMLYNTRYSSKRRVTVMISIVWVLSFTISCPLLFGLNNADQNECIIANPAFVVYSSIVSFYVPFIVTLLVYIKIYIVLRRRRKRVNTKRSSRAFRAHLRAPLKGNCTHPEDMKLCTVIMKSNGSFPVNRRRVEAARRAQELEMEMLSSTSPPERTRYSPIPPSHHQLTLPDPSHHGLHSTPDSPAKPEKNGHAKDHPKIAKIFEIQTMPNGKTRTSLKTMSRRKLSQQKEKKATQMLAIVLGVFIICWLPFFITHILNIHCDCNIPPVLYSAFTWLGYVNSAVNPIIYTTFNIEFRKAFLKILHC

As for `O=C(Cl)c1ccc(Cl)cc1Cl`, the Potency entry in test [1], in test [2], in test [3], in test [4], in test [5] and in test [6] was “inactive” in each case. The Potency result in [7], in test [8], in [9], in [10], in test [11] and in test [12] was “inactive” throughout. Further, the Potency entry in [13] and in test [14] was “inactive” each time.
For the compound `CC(=O)OC(C)C[N+](C)(C)C` (stereo unspecified), the Potency result in [1], in test [2], in [4], in test [5], in test [6] and in test [7] was “inactive” throughout. The Potency result in test [15], in [16], in [11], in test [12], in [13] and in test [14] was “inactive” in each case. For the same compound, the Potency result in test [17] was “inactive”. Moreover, the Potency in [10] is 0.151 µM (active).
Consider `O=C1c2c(O)ccc([N+](=O)[O-])c2C(=O)c2c([N+](=O)[O-])ccc(O)c21`, for which the Potency in test [1] was 15.2 µM (active); in [5], 18 µM (active); in test [6], 20.2 µM (active); in test [7] it was 5.71 µM (active). The Potency result in test [18], in test [2], in test [16] and in test [10] was “inactive” in each case.
As to `OC(C#CCN1CCCC1)(c1ccccc1)c1ccccc1`, the Potency entry in test [1], in [18], in test [2], in test [5], in [6] and in test [7] was “inactive” in each case. The Potency result in test [15], in test [16], in test [11], in [12], in test [13] and in test [14] was “inactive” in each case. Also, in test [17], the Potency entry was “inactive”. Moreover, the Potency in test [9] was 0.0065 µM (active).
As to `CCCCOCCOC(=O)COc1nc(Cl)c(Cl)cc1Cl`, the Potency entry in [1], in [2], in test [3], in test [4], in [6] and in test [8] was “inactive” each time. The Potency entry in test [11], in [12] and in test [13] was “inactive” each time.
Take `C[C@H](CCC(=O)O)[C@H]1CC[C@H]2[C@@H]3CC[C@@H]4C[C@H](O)CC[C@]4(C)[C@H]3CC[C@]12C`: the Potency result in [1], in [2], in test [3], in test [4], in test [5] and in test [6] was “inactive” each time. The Potency entry in test [7], in test [9], in [10], in test [12], in test [13] and in test [19] was “inactive” in each case. In addition, the Potency result in test [14] and in test [17] was “inactive” each time. Also, in test [16], the Potency is 24.4 µM (active).
Turning to `CNCc1cc(F)ccc1Oc1ccc(Cl)c(Cl)c1`, the Potency in [1] was 27.3 µM (active). Moreover, the Potency entry in [2], in test [4], in test [5], in test [6], in test [7] and in [8] was “inactive” throughout. The Potency entry in [10], in test [11], in test [13] and in test [19] was “inactive” in each case.
`CCCCC(CC)COS(=O)(=O)O` (stereo unspecified): the Potency entry in test [1], in test [18], in test [2], in test [5], in [6] and in test [7] was “inactive” in each case. Moreover, the Potency result in test [15], in test [16], in test [10], in test [11], in test [13] and in [14] was “inactive” throughout. Further, the Potency entry in test [17] is “inactive”.
`Cc1cccc2c1cc1ccc3cccc4ccc2c1c34`: the Potency result in test [1], in test [18], in [5], in test [6], in test [7] and in [15] was “inactive” in each case. Moreover, the Potency result in test [16], in test [9], in [13], in [19], in test [14] and in [17] was “inactive” throughout.
Regarding `CSCC[C@H](NC(=O)[C@H](Cc1c[nH]c2ccccc12)NC(=O)CCNC(=O)OC(C)(C)C)C(=O)N[C@@H](CC(=O)O)C(=O)N[C@@H](Cc1ccccc1)C(N)=O`, the Potency entry in test [1], in test [18], in [2], in test [5], in test [6] and in test [7] was “inactive” each time. Also, the Potency entry in [11], in test [12], in [13], in [14] and in test [17] was “inactive” each time.
